Assay results taken from PubChem BioAssay AID1159580 (chemical genetic matrix, 2015).
Out of some 5,500 compounds screened, about 2,000 (36%) were called active. Roughly 18% stayed inconclusive and do not appear here. No stated cut-off is given here; in the data, active means normalized growth mostly below about 0.91 (no sharp cut-off); inconclusive means no clear call, values can overlap the other calls; inactive means mostly above about 0.92. Some of the results follow.

Test: chemical genetic growth profiling, strain panel (AID 1159580);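 further: tested at 20 µM; growth read once vehicle control cultures reached saturation at 30 °C; 1 = growth at the plate median or of vehicle wells; lower values mean less growth of the strain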
Conditions: S. cerevisiae deletion strains, growth OD

Measured: normalized growth

NOCC(=O)O
inactive: locus YAL040C, strain CLN3, hits give low values 0.96 | locus YCL061C, strain MRC1 (second series), hits give low values 0.985 | locus YDR363W, strain ESC2, hits give low values 1.01 | locus YER002W, strain NOP16, hits give low values 0.997 | locus YGR229C, strain SMI1, hits give low values 0.979 | locus YJR075W, strain HOC1, hits give low values 1 | locus YNL128W, strain TEP1, hits give low values 0.977 | locus YNL175C, strain NOP13, hits give low values 1.01 | locus YNL197C, strain WHI3, hits give low values 0.993 | locus YNL224C, strain SQS1, hits give low values 1.04 | locus YNL322C, strain KRE1, hits give low values 0.998 | locus YOR083W, strain WHI5 (second series), hits give low values 0.993 | locus YPL055C, strain LGE1, hits give low values 0.999
